Assay [1] can be described thus: NCI Yeast Anticancer Drug Screen. Data for the rad50 strain (AID 155).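 Further: 0% = growth of vehicle-only cultures of the same strain.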 The following applies: S. cerevisiae rad50 strain growth inhibition; at 50.0 µM; hits give high values. The procedure, abridged: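 DNA repair mutant yeast, compound exposure, growth read-out; inhibition is taken relative to vehicle.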
Assay [2] is described as follows: NCI Yeast Anticancer Drug Screen. Data for the mec2-1 strain (AID 157). The following applies: S. cerevisiae mec2-1 strain, at 50.0 µM, hits give high values. The procedure, abridged:
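Mutant yeast (mec2-1) grown with compound; growth inhibition relative to vehicle control reported.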

Assay [3] can be described thus: NCI Yeast Anticancer Drug Screen. Data for the sgs1 mgt1 strain (AID 161).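 Further: 0% = growth of cultures given vehicle only.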 The following applies: S. cerevisiae sgs1 mgt1 strain, at 50.0 µM, hits give high values. The procedure, abridged: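 Percent growth inhibition was derived by comparing compound-exposed mutant yeast with vehicle-exposed cultures. The strain carries alterations in DNA damage repair.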
Assay [4] in a line: NCI Yeast Anticancer Drug Screen. Data for the bub3 strain (AID 167). The following applies: S. cerevisiae bub3 mutant strain, at 50.0 µM, hits give high values. The procedure, abridged:
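In this screen, a yeast mutant lacking normal mitotic checkpoint function is challenged with compound. Relative growth versus vehicle gives the inhibition value.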

Assay [5] is described as follows: NCI Yeast Anticancer Drug Screen. Data for the mlh1 rad18 strain (AID 175). The following applies: S. cerevisiae mlh1 rad18 strain growth inhibition; at 50.0 µM; hits give high values. The procedure, abridged: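 Genetically defined yeast (DNA repair-deficient) exposed to compounds; growth inhibition determined relative to vehicle.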

These results are taken from PubChem BioAssay (NCI).

About 79,000 compounds went through this panel and 15% of them were active in at least one assay; those are over-represented in the sample as a whole. Values without a mark were called inactive. The source made the active and inactive calls. No stated cut-off is given here; in the data, active means growth inhibition above about 70%; inactive means the rest. Where a SMILES comes first, the peptide text is derived from it. Bridges are numbered along the chain shown (N, C = ends). Roman numbers before positions name the chains, in order. [ ]: non-standard residue; d: D form. The star is where a group is joined. Quinoxaline2carbonyl = O=C(c1cnc2ccccc2n1)*; NMeV = CN[CH](C(=O)O)C(C)C; NMeC = CN[CH](CS)C(=O)O

On to `CCOP(=O)(OCC)O/N=C(/c1ccccc1)C(C)C`, for which the growth inhibition was 25.4% in assay [1]; 4.85% in assay [2]; 19.9% in assay [3]; -0.1% in assay [4]; 2.4% in assay [5].

On to `O=C(CC(=O)c1ccccc1)c1ccccc1.O=C(CC(=O)c1ccccc1)c1ccccc1.[Pd]`, for which the growth inhibition in assay [1] was 20.5%; in assay [2], 4.9%; in assay [3], 6.7%; in assay [4], 6.05%; in assay [5], 19.8%.

In the case of `CCCCCCCCCCCCCCCC(=O)OCC(C[As](=O)(O)O)OC(=O)CCCCCCCCCCCCCCC` (stereo not given), the growth inhibition in assay [1] is 26.1%; in assay [2] it was 5.9%; in assay [3], -15.1%; in assay [4], -0.15%; in assay [5] it was 13.5%.

With `BrCC[N+]12CCCN1CCC2`, the growth inhibition in assay [1] was -7.95%; in assay [2], -31.4%; in assay [3] it was 3.25%; in assay [4] it was -7.05%; in assay [5], -31.3%.

As for `C=C1OC(OC)CC(N=[N+]=[N-])C1O` (stereo not given), the growth inhibition in assay [1] was -14.1%; in assay [2], -2.9%; in assay [3], -6.4%; in assay [4] it was 2.45%; in assay [5] it was -15.6%.

Consider `COc1ccc2c(c1)C1(C)CCN(C)CC(C1)C2O` (stereo not given), for which the growth inhibition in assay [1] is 47.2%; in assay [2], 13.6%; in assay [3], 15.6%; in assay [4] it was -1%; in assay [5] it was 23.2%.

For `CC1(C)CN=C(Nc2ccc(F)c(Cl)c2)S1`, the growth inhibition in assay [1] is 12.9%; in assay [2], 1.15%; in assay [3], -17.9%; in assay [4], -24.7%; in assay [5] it was -35.4%.

As for `O=[N+]([O-])c1cc(Br)c(O)c(Br)c1`, the growth inhibition in assay [1] was 12.2%; in assay [2] it was 18.8%; in assay [3] it was 5.15%; in assay [4], 6.75%; in assay [5], 32.3%.

Regarding `CCCCCCCC(=O)O.[Ni]`, the growth inhibition in assay [1] was -15.1%; in assay [2], -0.6%; in assay [3] it was -2.3%; in assay [4], -18.4%; in assay [5] it was -18.5%.

With `C=CCC1(O)CCC2C3CCC4=CC(=O)CCC4=C3C=CC21CC` (stereo not given), the growth inhibition in assay [1] is 26.9%; in assay [2], -7.35%; in assay [3], 20.4%; in assay [4], 21.5%; in assay [5], 21.6%.

For `Oc1ccc(O)c(Br)c1`, the growth inhibition is 18.8% in assay [1]; 5.9% in assay [2]; 28.1% in assay [3]; -4.85% in assay [4]; 29.4% in assay [5].

As for `O=C(CC(=O)c1ccccc1)c1ccccc1.[Tl]`, the growth inhibition in assay [1] was 96.2% (active); in assay [2], 91.5% (active); in assay [3], 97.5% (active); in assay [4], 88.7% (active); in assay [5] it was 98.1% (active).

With `CCN1CC2CCC1C2` (stereo not given), the growth inhibition was 5.2% in assay [1]; -3.05% in assay [2]; -14.5% in assay [3]; 3.7% in assay [4]; 4.35% in assay [5].

As for `O=c1ccc(=O)[nH][nH]1.[Mn]`, the growth inhibition is 2.05% in assay [1]; 4.5% in assay [2]; -13.6% in assay [3]; 7.2% in assay [4]; -1.7% in assay [5].

Consider `O=C([CH-]C(=O)c1ccccc1)c1ccccc1.[CH2-]C.[CH2-]C.[Tl+3]`, for which the growth inhibition was 52.3% in assay [1]; 35.6% in assay [2]; 37.2% in assay [3]; 60.1% in assay [4]; 55.1% in assay [5].

Regarding `O=C(COc1cccc(Cl)c1)NCc1ccccc1NC(=O)c1ccc(S(=O)(=O)F)cc1`, the growth inhibition in assay [1] was 95.2% (active); in assay [2], 84.3% (active); in assay [3], 95.2% (active); in assay [4] it was 90.5% (active); in assay [5] it was 95.8% (active).

On to `O=C(O)C(Cl)Cl`, for which the growth inhibition in assay [1] is -1.6%; in assay [2] it was -29.6%; in assay [3], 4.45%; in assay [4], -1.6%; in assay [5] it was 9.45%.

For the compound `Cc1nnn[n-]1.N.N.N.N.N.[Cl-].[Co+3]`, the growth inhibition in assay [1] is 3.15%; in assay [2], -6.95%; in assay [3] it was -9.55%; in assay [4] it was -0.15%; in assay [5], -16.5%.

On to `CCCCN(CCCC)C(=O)C1C=C2c3cccc4[nH]cc(c34)CC2N(C)C1` (stereo not given), for which the growth inhibition in assay [1] was -0.85%; in assay [2], -1.3%; in assay [3], -11.2%; in assay [4], 6.65%; in assay [5] it was 37.4%.

As for `CN(C)P1(N(C)C)=NP(c2ccccc2)(c2ccccc2)=NP(N(C)C)(N(C)C)=N1`, the growth inhibition in assay [1] is 13.3%; in assay [2], 20.9%; in assay [3] it was 47.5%; in assay [4], 1.9%; in assay [5] it was 48.2%.

Turning to `C=C(C(=C)P(=S)(C(C)C)C(C)C)P(=S)(C(C)C)C(C)C`, the growth inhibition in assay [1] is -8.65%; in assay [2], -10.6%; in assay [3], 4.75%; in assay [4] it was -7%; in assay [5], -3.45%.

As for `CC1NC(=O)C(NC(=O)c2cnc3ccccc3n2)COC(=O)C(C(C)C)N(C)C(=O)C2CSSCC(C(=O)N(C)C(C(C)C)C(=O)OCC(NC(=O)c3cnc4ccccc4n3)C(=O)NC(C)C(=O)N2C)N(C)C1=O` (stereo not given) (I: Quinoxaline2carbonyl-SA[NMeC][NMeV] / II: Quinoxaline2carbonyl-SA[NMeC][NMeV]; ester I:1-II:C, I:C-II:1; disulfide I:3-II:3; configuration not given here), the growth inhibition in assay [1] is 87.3% (active); in assay [2], 90.5% (active); in assay [3], 90% (active); in assay [4], 88.2% (active); in assay [5] it was 89.7% (active).

For `O=C([CH-]C(=O)c1ccccc1)c1ccccc1.O=C([CH-]C(=O)c1ccccc1)c1ccccc1.[OH-].[OH-].[Ti+4]`, the growth inhibition in assay [1] is 6.25%; in assay [2] it was -9.65%; in assay [3], -6.85%; in assay [4], 36.9%; in assay [5], 8.7%.
